# Source: the supplement of paper PMC10681739
# Experiments:
# RUNX1 [1] = molecular target: RUNX1 (UniProt Q01196); experiment: RUNX1 binding intensity (PBM fluorescence), RUNX1 alone (arbitrary fluorescence units); higher = stronger binding; details: RUNX1 concentration 2 nM; ETS1 concentration 0 nM
# Experimental: (§1)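 Cooperative gcPBM on 36-bp genomic probes with neighbouring ETS1 and RUNX1 sites. Recombinant human RUNX1 (2 nM) was incubated alone or with ETS1 (25 nM) and detected with anti-RUNX1 antibody plus Alexa488 secondary. Values are medians over 4 replicate spots; the RUNX1+ETS1 data were normalised to the RUNX1-only data. The probes sit in constant array flanks that are not printed.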
# RUNX1 [2] = molecular target: RUNX1 (UniProt Q01196); experiment: RUNX1 binding intensity (PBM fluorescence) in presence of ETS1, normalised to RUNX1-only experiment (arbitrary fluorescence units); higher = stronger binding; details: RUNX1 concentration 2 nM; ETS1 concentration 25 nM
# Experimental: as §1
# 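For RUNX1 binding intensity (PBM fluorescence) in presence of ETS1, normalised to RUNX1-only experiment in this document: Full-length recombinant human ETS1 or RUNX1 bound to double-stranded 36-bp genomic probes on microarrays, detected by protein-specific primary antibody and Alexa488 secondary, spot fluorescence as median of four replicate spots.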
# 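For RUNX1 binding intensity (PBM fluorescence), RUNX1 alone in this document: Full-length recombinant human RUNX1 bound to double-stranded 36-bp genomic probes on a high-density microarray, scored as Alexa488 fluorescence per spot via anti-RUNX1 antibody, median of four replicate spots.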
# Sequence of RUNX1 (Q01196 whole entry): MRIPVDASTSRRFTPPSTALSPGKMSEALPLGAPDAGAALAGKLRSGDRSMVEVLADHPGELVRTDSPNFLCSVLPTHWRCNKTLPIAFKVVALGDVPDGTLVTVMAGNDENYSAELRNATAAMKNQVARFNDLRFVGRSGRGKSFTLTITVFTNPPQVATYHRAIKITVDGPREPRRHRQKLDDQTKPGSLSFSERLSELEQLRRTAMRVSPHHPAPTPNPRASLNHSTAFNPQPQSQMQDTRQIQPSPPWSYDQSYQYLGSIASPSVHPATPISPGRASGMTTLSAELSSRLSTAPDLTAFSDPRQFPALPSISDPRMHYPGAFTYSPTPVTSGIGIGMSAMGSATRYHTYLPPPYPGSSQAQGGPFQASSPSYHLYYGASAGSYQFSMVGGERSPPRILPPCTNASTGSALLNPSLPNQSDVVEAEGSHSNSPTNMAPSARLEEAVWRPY
sequence,measurement,setting,value
TCCTGCCCTCCCATCCTGTGGTCAGAGGCCAGGGCT,RUNX1 binding intensity,RUNX1 [1],854
same,RUNX1 binding intensity,RUNX1 [2],1580
AGCAGGGCTCGCCGGGAAATGTGGTTTCTCCAGCCG,RUNX1 binding intensity,RUNX1 [1],843
same,RUNX1 binding intensity,RUNX1 [2],952
CAGTGTTCCGCGTCCGGGGGTTTGTGGGAGTTGCCT,RUNX1 binding intensity,RUNX1 [1],989
same,RUNX1 binding intensity,RUNX1 [2],1120
AAGACACCAACGCTCGGAAACCGCCAGACACCAACG,RUNX1 binding intensity,RUNX1 [1],945
same,RUNX1 binding intensity,RUNX1 [2],916
AGTTTCCTGAACTCAGAGCACAGTTGTGGTGCAGAA,RUNX1 binding intensity,RUNX1 [1],743
same,RUNX1 binding intensity,RUNX1 [2],1270
ACGTCAGCATCCGCCGGGCTCGCGGTAAGGTGTGAG,RUNX1 binding intensity,RUNX1 [1],736
same,RUNX1 binding intensity,RUNX1 [2],1280
ACAGACAGCATCCTGAGCTCGTGGTTAGAACACCCT,RUNX1 binding intensity,RUNX1 [1],841
same,RUNX1 binding intensity,RUNX1 [2],985
ATTTTAGCATTTTCCTGCTCGGAGACCACATGTTTG,RUNX1 binding intensity,RUNX1 [1],1170
same,RUNX1 binding intensity,RUNX1 [2],1220
CCACCATCTTTCCGGCTCCCTCGCGACCACCACGAC,RUNX1 binding intensity,RUNX1 [1],1410
same,RUNX1 binding intensity,RUNX1 [2],1970
ACTGAACAAACCGGATGTGGTTGCCACCTGCAATCT,RUNX1 binding intensity,RUNX1 [1],848
same,RUNX1 binding intensity,RUNX1 [2],21800
GTTGGTCGCGCGCCTTCCTGCGGCTAAGATGGCGAC,RUNX1 binding intensity,RUNX1 [1],749
same,RUNX1 binding intensity,RUNX1 [2],923
TCCGCCCGCGGATGCTGAGAACCGCAGCTGCACAAG,RUNX1 binding intensity,RUNX1 [1],948
same,RUNX1 binding intensity,RUNX1 [2],827
GGCGGGGCATCCGGCAGCACCGCCTGCGGGCGCCCG,RUNX1 binding intensity,RUNX1 [1],667
same,RUNX1 binding intensity,RUNX1 [2],1070
TGAGTTTTGTTTCCGATTCACCACAGAAGATACTTT,RUNX1 binding intensity,RUNX1 [1],2230
same,RUNX1 binding intensity,RUNX1 [2],2560
TAGGCGGAAAGCCCGCTAGCCTAAACCACAGAGGGT,RUNX1 binding intensity,RUNX1 [1],896
same,RUNX1 binding intensity,RUNX1 [2],872
GGGATCCTTCCGCTCCGGGTTAACCCCGACCGCGCC,RUNX1 binding intensity,RUNX1 [1],795
same,RUNX1 binding intensity,RUNX1 [2],1620
ATAGACCCAGCCCGTCCGGTAACCGCGCTCCTCGAT,RUNX1 binding intensity,RUNX1 [1],836
same,RUNX1 binding intensity,RUNX1 [2],913
AACTCCTGGCCGGAACGGCACAGACCGCACTCCCGC,RUNX1 binding intensity,RUNX1 [1],938
same,RUNX1 binding intensity,RUNX1 [2],917
